# Experimental data: the supplement of paper PMC10681739
# Assays:
# ETS1 [1] = target: T1, ETS1 (UniProt P14921); assay: ETS1 binding intensity (PBM fluorescence), ETS1 alone (arbitrary fluorescence units); higher = stronger binding; details: ETS1 concentration 1 nM; RUNX1 concentration 0 nM
# T1 sequence: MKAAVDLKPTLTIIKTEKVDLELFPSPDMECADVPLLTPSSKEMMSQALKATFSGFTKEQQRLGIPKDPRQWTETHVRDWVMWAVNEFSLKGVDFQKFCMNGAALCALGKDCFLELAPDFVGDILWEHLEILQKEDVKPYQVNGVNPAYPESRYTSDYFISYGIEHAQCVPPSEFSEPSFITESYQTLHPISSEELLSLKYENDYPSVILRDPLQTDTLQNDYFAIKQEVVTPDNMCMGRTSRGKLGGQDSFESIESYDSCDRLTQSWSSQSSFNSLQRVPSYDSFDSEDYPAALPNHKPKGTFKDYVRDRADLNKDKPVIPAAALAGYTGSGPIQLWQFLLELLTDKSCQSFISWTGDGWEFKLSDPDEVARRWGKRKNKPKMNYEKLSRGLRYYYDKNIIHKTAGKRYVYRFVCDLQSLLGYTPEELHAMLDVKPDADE
# ETS1 [2] = target: T1, ETS1; assay: ETS1 binding intensity (PBM fluorescence) in presence of RUNX1, normalised to ETS1-only experiment (arbitrary fluorescence units); higher = stronger binding; details: ETS1 concentration 1 nM; RUNX1 concentration 25 nM
Sequence,ETS1 binding intensity (ETS1 [1]),ETS1 binding intensity (ETS1 [2])
CGAAGAGGAAGCCCCTGTATCACCCCACAAGAAGCC,544,555
CAGATTTCCGGCTTCTGAGGAGCTGCCCTACCACAG,530,398
GAGCAGCGGGAGGAAGCTGCGGCGCGCAGAGCAGAG,534,486
TCTGAGAATGCAGGATATGTGTGTGGTCTCTAGTCA,1240,1510
CCACTAGCAGGAAAACGGGCCGAGGGACCGCAAGCA,395,688
AGCGGGAGGAAGTGCTGCAGTAGCCACAGCAGCCTG,534,737
ATTACATCCGGGCTCCGCGACACGCCCGAACCACAA,549,427
TTTCCAGAGGATGTAGCTTCTGCGGGAGAGCTTCAA,546,584
TATCACGTTTCCTGCTGCTGCACCGCGACCTCAGCT,513,492
CCCCAGGTTGCTTCCGTTCTGGGAACCGCGTCCTCG,1190,984
GAGATAGTCTGGAGGGGAAGTGGTTATAAGTGATAA,797,1290
GGGCTTCCGGCTGAACCCATGGCTGCGGGCTGTGCT,445,329
TAGAAAAGGAAGCAGGGTAGGTGTGGTATCTGGGTC,587,575
ACACCGCTCAGGAAGACAAAGCCACACCTCACACCG,457,356
GAAGTGATGTTAGACGGATGTGGGTGGTGCCTCCGG,1620,2790
GGGCAGCATCCTGTGCCTGCTTCTCTTACCCACATC,494,453
AGCACGTCCCCCTTCTTCCTCCCGCAGAGGGCCTGC,454,461
CTGGCCAGCTCCCACGGATGTGGTAGGCAGGCAGCA,965,1430
TTGGTGGCTTCCTGCCCAGGAGACCACACCCAGCTT,540,486
CTGTTCTCATCCGCCCGCTCTGAGTCACCCACACCT,465,441
AGCTGCGGAGCATCCGCTGCGGTCCTCGCCGAGACC,450,453
